# Laboratory results taken from PubChem BioAssay (Tox21).
# Results filed as inconclusive are left out. A call without a number means that no potency is given here. Values without a mark were called inactive. The source made the active and inactive calls. Calls come from the whole dose curve; as a rule, active = well fitted cell-killing curve with a large enough effect in the repeat runs; inconclusive = weak or mixed curves, or effect the other way; inactive = flat fitted curve, though single readings scatter.
# Assay: qHTS RealTime-Glo MT Cell Viability Assay in HepG2 cells - 0 hour (AID 1224889); note: nearly all actives have a fitted effect of over 50% in size
# Settings: RealTime-Glo luminescence; series mostly up to 76.8 µM
# Source text: U.S. Tox21 Program National Center for Advancing Translational Sciences [NCATS] NIH Chemical Genomics Center [NCGC] U.S. Environmental Protection Agency [EPA] National Institutes of Environmental Health Sciences [NIEHS] National Toxicology Program [NTP] U.S. Food and Drug Administration [FDA] Tox21 Assay Overview: Measure of cell viability is critical in the cell-base assay. Analysis of cell viability is necessary for the characterization of cell responses to cytotoxic drugs and environmental stress. A RealTime-Glo MT Cell Viability Assay to monitor cell viability in real time of continues cell culture during 40 hours of compound treatment was used to screen Tox21 10K library compounds in HepG2 cells. The RealTime-Glo MT Cell Viability Assay is a nonlytic, homogeneous, bioluminescent method to measure cell viability in real time using a simple, plate-based method. The assay involves adding NanoLuc luciferase and a cell-permeant prosubstrate to cells in culture. Viable cells reduce the proprietary prosubstrate to generate a substrate for NanoLuc luciferase. This substrate diffuses from cells into the surrounding culture medium, where it is rapidly used by the NanoLuc Enzyme to produce a luminescent signal. The signal correlates with the number of viable cells, making the assay well suited for cytotoxicity studies.
# Tox21 Assay Protocol Summary: The mixture of HepG2 cell suspension and reagents were dispensed at 600cells/6 ul/well in 1536-well tissue culture treated black solid bottom plates using a Multidrop dispenser. After the assay plates were incubated at a 37 C/5% CO2 incubator for 5 hours, 23 nL of compounds dissolved in DMSO, positive and negative controls was transferred to the assay plate by a pintool work station. The plates were incubated at 37 C for 40 hours. The luminescence intensity were measured at 0h, 8h, 16h, 24h, 32h and 40h time points using ViewLux plate reader during compound treatment.
Structure (SMILES),Potency,"activity change, negative = cytotoxicity"
O=C(O)c1c(Cl)ccc(Cl)c1Cl,inactive,–
O=S(=O)(O)SSS(=O)(=O)O,inactive,–
NC(=O)NNC(N)=O,inactive,–
C=COCCOCCOC=C,inactive,–
CC(C)(c1ccc(Oc2ccc3c(c2)C(=O)OC3=O)cc1)c1ccc(Oc2ccc3c(c2)C(=O)OC3=O)cc1,inactive,–
C=C[C@@H](C)CCC=C(C)C,inactive,–
C1=CCC(c2ccccc2)CC1 (stereo not given),inactive,–
F[Si-2](F)(F)(F)(F)F,inactive,–
C[CH2][Ge]([Cl])([CH2]C)[CH2]C,inactive,–
O=C(O)c1ccccc1C(=O)Nc1ccc(S(=O)(=O)Nc2nccs2)cc1,inactive,–
CCCCCCCCCCCCCCCCI,–,-19.8% [at 15.8 µM]
OCCCCCCCl,inactive,–
CCC(=O)OCCC(C)CCC=C(C)C (stereo not given),inactive,–
Nc1cc(S(=O)(=O)O)ccc1S(=O)(=O)O,inactive,–
CC(C)COC(=O)CC(C(=O)OCC(C)C)S(=O)(=O)O (stereo not given),inactive,–
CO[Si](CCCCl)(OC)OC,inactive,–
CCNC(=O)/C=C/c1cccc(Br)c1,inactive,–
COC(/C=C(\C)CCC=C(C)C)OC,inactive,–
C=CCOC(=O)c1ccc(C(=O)OCC=C)c(C(=O)OCC=C)c1,inactive,–
Cc1ccccc1OCC1CO1 (stereo not given),inactive,–

Structure (SMILES),Potency,"activity change, negative = cytotoxicity"
CCCCCCCCCCCCCCCCCCN(C)C,inactive,–
CC1=CC[C@H](CC=O)C1(C)C,inactive,–
O=P(O)(O)OCC(O)CO (stereo not given),inactive,–
CC(CC(=O)O)CC(C)(C)C (stereo not given),inactive,–
CNC(=O)C(c1ccccc1)c1ccccc1,inactive,–
O=c1cc(O)c(Cl)c[nH]1,inactive,–
CCCCCCCCCOCC1CO1 (stereo not given),inactive,–
CCCCC[Si](OCC)(OCC)OCC,inactive,–
CCOC(=O)CC(CC(=O)OCC)(OC(C)=O)C(=O)OCC,inactive,–
CCCCCC(=O)OCC,inactive,–
CN[C@@H]1[C@H](O)[C@H](NC)[C@H]2O[C@@]3(O)C(=O)C[C@@H](C)O[C@H]3O[C@@H]2[C@H]1O,inactive,–
CC(=O)/C=C/c1ccco1,inactive,–
CC(=O)OC[C@H]1O[C@@H](OC(C)=O)[C@H](OC(C)=O)[C@@H]1OC(C)=O,inactive,–
CCCCCCCC/C=C\CCCCCCCC(=O)OC[C@@H](O)[C@H]1OC[C@H](O)[C@H]1O,inactive,–
CCCCC(CC)CNC(=O)CC(C)OC(=O)CCC(=O)O (stereo not given),inactive,–
CNCc1ccccc1,inactive,–
Cn1c(=O)c2c(ncn2CC2OCCO2)n(C)c1=O,inactive,–
CCCCOC(=O)[C@@H](C)Oc1ccc(Oc2ccc(C(F)(F)F)cn2)cc1,inactive,–
C=C(C)C(=O)OC1CC(C)CC(C)(C)C1 (stereo not given),inactive,–
COc1cc([N+](=O)[O-])ccc1N,inactive,–
